The record followed here is PubChem BioAssay (NCI).

Structures are written as SMILES. Compounds without any hit were thinned out: in the full panel of roughly 83,000, 20% have a hit.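 Each cell line was grown in a 96-well plate and treated with one concentration of compound for 48 hours. Values below 10 were considered active.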 Values without a mark were called inactive. Activity calls are given as the source filed them.

Test systems include NCI-H23 lung; NCI-H226 lung; HOP-62 NSCLC; NCI-H460 lung; NCI-H522 lung; A549/ATCC NSCLC; 786-0 renal; COLO 205 colon; DU-145 prostate; K-562 leukemia; MALME-3M melanoma; MDA-MB-231 breast; RXF 393 renal; SF-268 CNS; SF-295 CNS; SF-539 CNS; UACC-257 melanoma; M14 melanoma.
What all share (experiment): NCI-60 one-dose screen, 48 h (100 = growth as untreated, 0 = no growth, -100 = all killed)
What all share (conditions): 10 µM

Consider `CCN(CC)CCOc1cccc2c1C(=O)c1ccccc1C2=O`, for which the growth in the experiment on NCI-H23 lung was 88.2%; in the experiment on NCI-H226 lung, 93.8%; in the experiment on HOP-62 NSCLC it was 82.5%; in the experiment with NCI-H460 lung, 101%; with NCI-H522 lung it was 84.3%; in the experiment with A549/ATCC NSCLC it was 90.6%. Moreover, the growth in the experiment on 786-0 renal was 93.1%; in the experiment on COLO 205 colon, 68.6%; in the experiment with DU-145 prostate, 100%; with K-562 leukemia, 93.8%; with MALME-3M melanoma, 115%; in the experiment with MDA-MB-231 breast, 85.7%. Besides, the growth in the experiment on RXF 393 renal was 79.9%; in the experiment with SF-268 CNS it was 94.2%; in the experiment with SF-295 CNS it was 96.8%; with SF-539 CNS, 99.7%; in the experiment on UACC-257 melanoma, 94.4%; in the experiment on M14 melanoma, 94.4%.
In the case of `COc1cc2c(Nc3ccc(-c4ccc(N)cc4)cc3)ncnc2c(OC)c1OC`, the growth in the experiment with NCI-H23 lung was 70.6%; in the experiment with NCI-H226 lung, 78.6%; in the experiment with HOP-62 NSCLC, 85.9%; in the experiment on NCI-H460 lung, 19.9%; in the experiment with NCI-H522 lung it was 48.6%; in the experiment on A549/ATCC NSCLC, 29.2%. The growth is 48% in the experiment on 786-0 renal; 19.8% with COLO 205 colon; 34.9% in the experiment on DU-145 prostate; 11% in the experiment on K-562 leukemia; 36.5% in the experiment on MALME-3M melanoma; 56.9% in the experiment with MDA-MB-231 breast. Besides, the growth with RXF 393 renal is 103%; in the experiment on SF-268 CNS, 52.6%; with SF-295 CNS, -33.2% (active); in the experiment with SF-539 CNS, 17.5%; in the experiment with UACC-257 melanoma it was 43.8%; in the experiment on M14 melanoma, 13.8%.
`O=C(CCC(C(=O)c1ccccc1)c1ccccc1)c1ccccc1` (configuration not stated): the growth is 78.6% with NCI-H23 lung; 83.1% in the experiment with NCI-H226 lung; 76.8% with HOP-62 NSCLC; 76.2% in the experiment on NCI-H460 lung; 3.51% (active) in the experiment on NCI-H522 lung; 61.9% in the experiment with A549/ATCC NSCLC. Besides, the growth with 786-0 renal is 82.7%; in the experiment on COLO 205 colon, 79.7%; in the experiment on DU-145 prostate it was 86.4%; in the experiment with K-562 leukemia, 18.7%; in the experiment with MALME-3M melanoma it was 43.4%; in the experiment with MDA-MB-231 breast, 77.9%. Moreover, the growth in the experiment on RXF 393 renal was 78%; in the experiment on SF-268 CNS it was 85%; with SF-295 CNS, 36.9%; in the experiment with SF-539 CNS it was 99.9%; in the experiment with UACC-257 melanoma it was 90.5%; in the experiment with M14 melanoma, 52.2%.
With `CC(C)C[C@H](NC(=O)Cn1cccc(CNC(=O)c2ccccc2)c1=O)B(O)O`, the growth with NCI-H23 lung was 23.7%; with NCI-H226 lung, -66% (active); in the experiment on HOP-62 NSCLC, 5.64% (active); in the experiment with NCI-H460 lung, 27.8%; in the experiment on NCI-H522 lung, -9.79% (active); with A549/ATCC NSCLC, 43.9%. The growth with 786-0 renal is 29.5%; in the experiment on COLO 205 colon, 30.6%; in the experiment with DU-145 prostate it was 43.1%; with K-562 leukemia, 11.6%; in the experiment with MALME-3M melanoma, -35.3% (active); in the experiment with MDA-MB-231 breast, -2.81% (active). In addition, the growth in the experiment on RXF 393 renal was -19% (active); in the experiment with SF-268 CNS, -19.5% (active); in the experiment on SF-295 CNS, 1.43% (active); in the experiment on SF-539 CNS, -16.6% (active); with UACC-257 melanoma, -9.26% (active); with M14 melanoma, 12.2%.
In the case of `COc1ccc(-c2csc(NC(=O)c3ccc(Cc4n[nH]c(=O)c5cccnc45)cc3)n2)cc1`, the growth with NCI-H23 lung is 80.4%; in the experiment on NCI-H226 lung, 71.4%; with HOP-62 NSCLC, 92%; in the experiment with NCI-H460 lung, 97.4%; in the experiment with NCI-H522 lung, 80.7%; with A549/ATCC NSCLC, 101%. Also, the growth in the experiment with 786-0 renal is 99.2%; with COLO 205 colon, 110%; in the experiment on DU-145 prostate, 108%; with K-562 leukemia it was 82.9%; in the experiment on MALME-3M melanoma, 86.8%; in the experiment with MDA-MB-231 breast, 79.7%. Further, the growth with RXF 393 renal is 72.4%; in the experiment with SF-268 CNS, 97.1%; in the experiment on SF-295 CNS it was 86.6%; with SF-539 CNS, 87.1%; with UACC-257 melanoma, 94.5%; in the experiment on M14 melanoma, 103%.
On to `O=C1CC(SC(=S)C2CCCC2=O)C(=O)N1` (configuration not stated), for which the growth in the experiment with NCI-H23 lung was 98.4%; with NCI-H226 lung, 92.4%; with HOP-62 NSCLC, 106%; in the experiment on NCI-H460 lung it was 104%; in the experiment on NCI-H522 lung, 109%; in the experiment on A549/ATCC NSCLC it was 101%. Besides, the growth in the experiment on 786-0 renal is 95.7%; in the experiment with COLO 205 colon, 116%; with DU-145 prostate it was 108%; with K-562 leukemia it was 98%; with MALME-3M melanoma it was 104%; in the experiment with MDA-MB-231 breast, 105%. In addition, the growth in the experiment with RXF 393 renal is 115%; in the experiment on SF-268 CNS it was 102%; with SF-295 CNS, 104%; with SF-539 CNS, 104%; in the experiment on UACC-257 melanoma, 90.4%; in the experiment on M14 melanoma, 101%.
Take `COc1cccc(N=Nc2cccc(OC)c2)c1`: the growth with NCI-H23 lung was 86.4%; in the experiment on NCI-H226 lung, 90.5%; with HOP-62 NSCLC it was 82.6%; in the experiment with NCI-H460 lung it was 103%; with NCI-H522 lung, 73%; with A549/ATCC NSCLC it was 83.9%. Also, the growth was 91.3% with 786-0 renal; 107% in the experiment with COLO 205 colon; 112% in the experiment with DU-145 prostate; 87.8% with K-562 leukemia; 101% in the experiment on MALME-3M melanoma; 84% in the experiment with MDA-MB-231 breast. Also, the growth in the experiment with RXF 393 renal was 91.2%; in the experiment on SF-268 CNS, 103%; with SF-295 CNS, 92.8%; in the experiment with SF-539 CNS it was 95.4%; in the experiment with UACC-257 melanoma, 90.9%; in the experiment with M14 melanoma, 90.7%.
With `COc1cc2cc(Oc3ccc(NC(=O)c4cccc(C(F)(F)F)c4)cc3)c(C)nc2cc1OC`, the growth in the experiment on NCI-H23 lung is 27.1%; in the experiment on NCI-H226 lung, 48.1%; in the experiment on HOP-62 NSCLC, 87.1%; with NCI-H460 lung, 28.3%; in the experiment on NCI-H522 lung it was 28.9%; in the experiment on A549/ATCC NSCLC, 24.1%. In addition, the growth was 45.4% in the experiment on 786-0 renal; 27.2% in the experiment on COLO 205 colon; 52.9% in the experiment on DU-145 prostate; 23.8% in the experiment with K-562 leukemia; 47.5% in the experiment with MALME-3M melanoma; 33.3% with MDA-MB-231 breast. Further, the growth is 54% with RXF 393 renal; 62.9% in the experiment with SF-268 CNS; 8.94% (active) in the experiment with SF-295 CNS; 60% with SF-539 CNS; 44.9% in the experiment with UACC-257 melanoma; 16.1% in the experiment with M14 melanoma.
Take `CCOC(=O)c1cc(C(=O)c2cc(OC)c(OC)c(OC)c2)n2ncc3ccccc3c12`: the growth with NCI-H23 lung was 82.5%; in the experiment with NCI-H226 lung it was 95.1%; in the experiment on HOP-62 NSCLC, 89.5%; with NCI-H460 lung, 51.3%; with NCI-H522 lung, 39.6%; with A549/ATCC NSCLC, 54.8%. Further, the growth in the experiment on 786-0 renal was 94.5%; in the experiment with COLO 205 colon it was 60.4%; in the experiment on DU-145 prostate, 83.6%; with K-562 leukemia it was 23%; in the experiment on MALME-3M melanoma, 70.5%; in the experiment with MDA-MB-231 breast, 98.7%. Moreover, the growth with RXF 393 renal is 88.3%; in the experiment on SF-268 CNS it was 84%; with SF-295 CNS it was 72.5%; in the experiment on SF-539 CNS, 86.7%; in the experiment with UACC-257 melanoma it was 57.1%; in the experiment with M14 melanoma, 50.2%.
